Pf Dd2 growth: inhibitors of Plasmodium falciparum Dd2 growth. P. falciparum Dd2 growth, SYBR Green, 72 h. Potency, µM (highest dose often 28.9 µM), for inactives: at the top dose activity, negative = inhibition, usual class: inhibitors. hit rate 4.3% among 120,000; active = well fitted inhibition curve with a large enough effect;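 also: plate controls were DMSO vehicle for no effect and reference drug for full effect; nearly all actives have a fitted effect of over 65% in size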
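Readout: SYBR Green fluorescence, 485 nm excitation, 535 nm emission, after ~16 h lysis at 37C. Before that, Dd2-infected red cells (2.5% hematocrit) grew 72 h with compound, 29 uM top final concentration.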
* hit, by the source's call; i = inactive; [ ] = remark or other dose. Many of the other results were omitted from the sample, so hits are more common in it than they were. Potency is read from the fitted curve at half-maximal effect.

SMILES	Pf Dd2 growth
Cc1ccc(NC(=O)N2CCC(CCNC(=O)c3cccc(F)c3)CC2)cc1F	13µM*
CN(C)C(=O)N1CCN(c2nc3ncccc3o2)CC1	i
Cc1ccc(C(=O)N(c2ccc(C)cc2)S(=O)(=O)c2ccc(Cl)cc2)cc1	86%
O=C(NCC1CCOCC1)C1c2ccccc2C(=O)N(Cc2ccccc2)C12CCCC2 (centres undefined)	-23%
O=C(Nc1cnc(-c2ccc(Cl)cc2)nc1)c1ccccc1Cl	i
Cc1cccc(-n2ncc(C(=O)N3CCN(C(=O)c4ccco4)CC3)c2C2CCN(C(=O)OC(C)(C)C)CC2)c1	i
O=C(CN1CCN(c2ncccn2)CC1)NCc1ccc2nonc2c1	11%
Cc1cc(-c2cnc3[nH]cc(CC(=O)NCc4cccnc4)c3c2)ccn1	i
Cc1nc(SC(C)C(=O)Nc2ccccc2C)cc(-c2ccccc2)n1 (centres undefined)	-22%
CC(=O)N1CCN(C(=O)C[C@@H]2c3nc(NC(=O)C4CCC4)sc3C[C@@H]3[C@](C)(CO)[C@H](O)CC[C@]32C)CC1	-22%
CCOC(=O)N1CCC(NC(=O)c2ccc3c(c2)N(Cc2cccc(C)c2)C(=O)c2ccccc2S3(=O)=O)CC1	11µM*
Cn1nc(C(=O)NC2CCCc3c2[nH]c2ccccc32)c2ccccc2c1=O (centres undefined)	7.1µM*
CN1C[C@@H](NC(=O)C2CCCCC2)C[C@H]1c1nc(-c2ccc3c(c2)OCO3)no1	-4%[44.1 µM]
Cc1c(CNC2CCCCC2)c(C(=O)O)c(C)n1Cc1ccc(Cl)cc1	-25%
CCOc1ccc(-c2cn3c(n2)sc2cc(C(=O)NCCCN(CC)CC)ccc23)cc1	2.8µM*
CNC(=O)[C@H]1C[C@H](Oc2ccccc2)CN1C(=O)c1ccc(F)cc1	10%
CCN(CC)CCNC(=O)C1CCN(c2nn3cc(-c4ccc(F)cc4)nc3s2)CC1	-9%
COc1cccc(C2Cn3nnc(-c4nc(-c5ccc(OC(C)C)cc5)no4)c3CO2)c1 (centres undefined)	-20%
Cc1noc2c(NC3CCN(C)CC3)cc(-c3cccnc3)nc12	i
CN(C)c1ccc(CN2Cc3[nH]cnc3C[C@H]2C(=O)N2CCC(Cc3ccccc3)CC2)cc1	i
CCOC(=O)c1cn(C2CN(S(=O)(=O)c3ccc(C)c(C)c3)C2)nn1	9%
CCc1ccc(CN(Cc2ccco2)c2cnc(S(C)(=O)=O)nc2C(=O)Nc2cccc(C)c2)cc1	11µM*
COC(=O)c1ccc(NS(=O)(=O)c2c(C)nc3sccn3c2=O)cc1	-8%
Cc1nn(-c2ccc(F)cc2)c(C)c1[C@@H]1C=C[C@@H](NC(=O)c2ccco2)C1	6.3µM*
Cn1ncc2c(C(=O)NCc3ccc(F)cc3)cc(-c3ccc([S+](C)(=O)[O-])cc3)nc21	-16%
SMILES	Pf Dd2 growth
Cc1nc(N2CCOCC2)c2c(C(=O)NCc3ccc(Cl)cc3)c(C)oc2n1	i
COc1ccc(C(CNC(=O)COc2cc(C)cc(C)c2)N2CCOCC2)cc1 (centres undefined)	-21%
CCCNC(=O)NC[C@H]1O[C@@H]2C[C@@H](CC(=O)N3CCOCC3)O[C@@H]2[C@@H]1O	26%[44.1 µM]
N[C@H]1CN(C(=O)c2coc(CN3CCOCC3)c2)C[C@@H]1c1ccccc1	2%
COCC1CCN(S(=O)(=O)N2CCCCC2CCc2ccccc2)CC1 (centres undefined)	-21%
COc1ccc(O)c(CN2CCC(CO)(Cc3ccccc3Cl)CC2)c1	8.9µM*
CC1(C(=O)NC2CCOCC2)CN(Cc2ccccc2)Cc2ccc(Nc3ccccc3)nc21 (centres undefined)	-23%
Cn1nc(C2CCCN2)c2c(C(=O)NCc3ccncc3)cc(C3CC3)nc21 (centres undefined)	-4%
Cc1ccc(-c2n[nH]c3c2C(c2ccccc2Cl)N(c2ccc(C(=O)O)cc2)C3=O)cc1 (centres undefined)	-6%
CC1(C)[C@H](Cc2cc(COc3ccccc3)on2)C[C@@H]1NC(=O)C1CCCC1	i
c1ccc2cc(-c3noc([C@@H]4Cc5nc[nH]c5CN4CC4CCCCC4)n3)ccc2c1	-14%[44.1 µM]
Cc1ccc(C)c(N2CCN(C(=O)c3cccn4c(=O)c5ccccc5nc34)CC2)c1	13µM*
FC(F)(F)c1ccc(CN2CCCC3(CC(Cc4ccccc4)=NO3)C2)cc1 (centres undefined)	-15%
COCCC(=O)N1CCCN(CCc2ccccc2)c2ccccc21	i
O=C(NCCc1ccncc1)C1CN(C(=O)c2cc(F)cc(F)c2)CC12CCOCC2 (centres undefined)	0%
CN(Cc1ccc(-c2ccccc2)cc1)Cc1cccc2ccccc12	1%
COc1ccc(-n2nc(C(=O)NCCc3ccc(OC)c(OC)c3)c3c4ccccc4n(C)c3c2=O)cc1Cl	2µM*
Cc1ncsc1CN1C(=O)CO[C@H](c2ccc(NC(=O)NC(C)C)cc2)[C@H]1CO	9%[44.1 µM]
Cc1nc2c(c(-c3ccc(Cl)cc3)n1)CN(C(=O)c1ccccc1)CC2	-7%
CCN1C(=O)c2ccccc2Sc2ccc(NC(=O)c3cccc(C)c3)cc21	i
O=c1cc(-c2cccnc2)oc2c(-c3ccccc3F)nccc12	i
O=C(Nc1sc2c(c1C(=O)NCc1ccco1)CCCC2)c1cc(=O)c2cc(Cl)ccc2o1	19%
C=CCS(=O)(=O)N1C[C@H]2OC(=O)N(CCc3cccc(Cl)c3)[C@H]2C1	-7%
COc1ccc2nc(SCC(O)c3cccc(Br)c3)[nH]c2c1 (centres undefined)	-6%
COc1cccc(CSc2nc(-c3ccccc3OC)nc3c2Cc2c(CO)cnc(C)c2O3)c1	5µM*

Screening data deposited in PubChem BioAssay by National Center for Advancing Translational Sciences (NCATS).
